Assay results taken from PubChem BioAssay (NCI).
Several values for one entry are separate records, joined by “and”; a condition that tells them apart may be missing. Identical values can stand only once. The panel holds about 83,000 compounds, 20% with a hit somewhere; the sample as a whole holds those more often.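 Activity criterion: percent growth below 10, measured after cells in 96-well plates were exposed to a single compound concentration for 48 hours.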 Activity calls are given as the source filed them. Where a SMILES comes first, the peptide text is derived from it. [ ]: non-standard residue; d: D form. ξ: configuration not given here. ξV = CC(C)C(N)C(=O)O

Test system: SK-MEL-28 melanoma
Test: NCI-60 one-dose screen, 48 h (100 = growth as untreated, 0 = no growth, -100 = all killed)
Settings: 0.0025 µM
Description: Growth inhibition of the SK-MEL-28 human tumor cell line is measured as a screen for anti-cancer activity. Cells are grown in 96 well plates and exposed to the test compound for 48 hours. Compounds are tested at a single concentration, which is 10^-5 M for most compounds. The reported endpoint is percent growth (GI% or GIPRCNT), where numbers from 0 - 100% represent growth inhibition, and numbers from -100% - 0 represent cell death. For example, a value of 40 represents 60% growth inhibition. A value of 0 means no net growth occurred over the course of the experiment. A value of -40 indicates 40% of cells at the beginning of the experiment died by the end of the experiment. A value of -100 means all cells are dead at the end of the experiment.
NCI-60 Human Tumor Cell Lines Screen was performed using the standard one-dose NCI protocol, which is described in more detail at https://dtp.cancer.gov/discovery_development/nci-60/default.htm.
Compounds with GIPRCNT values below 10 were considered active. Activity score was based on GIPRCNT using the following formula: […]
Score is 0 for GIPRCNT values of 100 or above, 50 for GIPRCNT values of 0, and 100 for GIPRCNT values of -100.

SMILES	growth
COc1cccc2c1C(=O)c1c(O)c3c(c(O)c1C2=O)C[C@@](O)(C(=O)CO)C[C@@H]3OC1CC(N)C(O)C(C)O1 (stereo not given in full)	93.7% (inactive)

Same assay, conditions: 1 µM

SMILES	growth
COc1cccc2c1C(=O)c1c(O)c3c(c(O)c1C2=O)C[C@@](O)(C(=O)CO)C[C@@H]3OC1CC(N)C(O)C(C)O1 (stereo not given in full)	65.7% (inactive)

Same assay, conditions: 2.5 µM

SMILES	growth
COc1cccc2c1C(=O)c1c(O)c3c(c(O)c1C2=O)C[C@@](O)(C(=O)CO)C[C@@H]3OC1CC(N)C(O)C(C)O1 (stereo not given in full)	70.7% (inactive)

Same assay, conditions: 10 µM

SMILES	growth
O=C1NC(=O)c2cc([N+](=O)[O-])ccc21	120% (inactive)
CCO/C=C1\SC(=S)N(c2cccc(O)c2)C1=O	102% (inactive)
Nc1c2ccccc2nc2ccccc12	18% (inactive) and 28.2% (inactive) and 82.1% (inactive)
N=S(c1ccccc1[N+](=O)[O-])c1ccccc1[N+](=O)[O-]	77.5% (inactive)
CS(=O)(=O)OC1CC(n2ccc(=O)[nH]c2=O)OC1COC(c1ccccc1)(c1ccccc1)c1ccccc1 (stereo not given)	104% (inactive)
O=C(O)COc1ccc(OCC(=O)O)cc1	53.2% (inactive)
CC1=CC(C)=Nc2ccc(Cl)cc2N1	124% (inactive)
CCCCCCCCCCSC(=N)N	89.3% (inactive)
NC1=C(Cl)C(=O)c2ccccc2C1=O	105% (inactive)
O=C1C=CC(=CC=C2C=CN(CCCCCCCCCCCO)C=C2)C=C1	37.6% (inactive)
CCCCCCCCCCCC[N+](C)(C)Cc1ccccc1	17.5% (inactive)
O=[N+]([O-])C1=C(c2ccccc2)SC=C(c2ccccc2)S1	88.2% (inactive)
COc1cccc2c1C(=O)c1c(O)c3c(c(O)c1C2=O)C[C@@](O)(C(=O)CO)C[C@@H]3OC1CC(N)C(O)C(C)O1 (stereo not given in full)	-17% (active)
O=C(/C=C/c1cccnc1)c1ccccc1	102% (inactive)
CC(C)C(NC(=O)CN)C(=O)O (stereo not given) (H-Gly-[ξV]-OH)	109% (inactive) and 107% (inactive)
COc1ccc(CC(=O)c2ccc(O)cc2O)cc1	139% (inactive)
CC(=O)Nc1cc(C)ccc1C	105% (inactive)
CSC1SCC2C(=O)N(C)C(C(C)C)C(=O)OCC(NC(=O)c3cnc4ccccc4n3)C(=O)NC(C)C(=O)N(C)C1C(=O)N(C)C(C(C)C)C(=O)OCC(NC(=O)c1cnc3ccccc3n1)C(=O)NC(C)C(=O)N2C (stereo not given)	-13.9% (active)
CCN(CC)c1ccc(NC(C(=O)c2ccccc2)c2ccccc2)cc1 (stereo not given)	16.9% (inactive)

SMILES	growth
OCC(O)C(O)C(O)C(/C=N/Nc1ccccc1)=N/Nc1ccccc1 (stereo not given)	103% (inactive)
CN(C)C(=S)SC(=S)N(C)C	105% (inactive) and 104% (inactive)
NC(=O)SCC(=O)NNc1ccccc1	106% (inactive)
Clc1cc(Cl)c(Cl)nn1	116% (inactive)
Nc1ccc2cc3ccc(N)cc3nc2c1	108% (inactive) and -6.93% (active)
CCCCCC(C)c1ccc(O)c(C)c1 (stereo not given)	111% (inactive)
Cc1cc(O)c(C(C)C)cc1Cl	105% (inactive)
COC(=O)C1C(O)C(C)C(O)C(C)C=C(C)C2=C3C(=C(C)C(=O)c4c(O)c(c(C)c(OC(C)=O)c43)NC(=O)C(C)=C/C=C\C(C)C(O)C(C)C1O)OCO2 (stereo not given)	118% (inactive)
COc1c(O)cc2oc3cc(O)c(CC=C(C)C)c(O)c3c(=O)c2c1CC=C(C)C	87.8% (inactive)
O=C(Nc1ccc(C(=O)O)c(O)c1)c1ccccc1	110% (inactive) and 151% (inactive)
CCC(C)(C)c1cc(O)c(C(C)(C)CC)cc1O	43.5% (inactive)
OC(CN1CCCC2CCCCC21)c1cc2ccccc2c2ccccc12 (stereo not given)	49.4% (inactive)
CN1CCN(CCCN2c3ccccc3Sc3ccc(C(F)(F)F)cc32)CC1	-45.4% (active)
NNc1ccc2ccccc2c1	111% (inactive) and 114% (inactive)
CC(=O)OCC(OC(C)=O)C(OC(C)=O)C(OC(C)=O)C(OC(C)=O)C(/C=N/Nc1ccccc1)=N/Nc1ccccc1 (stereo not given)	101% (inactive)
COC(=O)C1=COC(C)C2C[n+]3ccc4c([nH]c5ccccc54)c3CC12 (stereo not given)	106% (inactive) and 103% (inactive)
O=C(C(=Cc1ccccc1)C(=O)c1ccccc1)c1ccccc1	60.4% (inactive) and 105% (inactive)
CCCC1CCC(=C2C(=O)CCC2=O)O1 (stereo not given)	103% (inactive)
